The structures appear in SMILES notation. Active and inactive are the calls of the source. Rule as the data show it: active = inhibition above about 44%; inactive = the rest.

15 compounds from PubChem BioAssay can be followed below.

Steroidogenic factor 1 (Homo sapiens), sequence (Q13285 whole entry, looked up): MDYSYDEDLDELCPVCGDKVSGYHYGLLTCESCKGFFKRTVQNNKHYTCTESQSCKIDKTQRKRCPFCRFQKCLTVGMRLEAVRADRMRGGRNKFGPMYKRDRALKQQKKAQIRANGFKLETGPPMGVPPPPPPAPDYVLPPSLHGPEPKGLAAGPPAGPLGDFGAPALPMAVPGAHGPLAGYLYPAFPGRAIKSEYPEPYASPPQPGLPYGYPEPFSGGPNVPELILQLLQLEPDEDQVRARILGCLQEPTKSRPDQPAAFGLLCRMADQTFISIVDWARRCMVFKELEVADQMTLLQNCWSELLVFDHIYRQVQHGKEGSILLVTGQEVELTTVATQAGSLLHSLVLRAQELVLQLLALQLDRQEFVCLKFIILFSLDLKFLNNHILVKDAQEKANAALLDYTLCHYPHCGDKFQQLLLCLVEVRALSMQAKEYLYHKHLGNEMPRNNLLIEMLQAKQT

This assay concerns the target Steroidogenic factor 1 (Homo sapiens) (UniProt Q13285). In words: inverse agonism at SF1 nuclear receptor – cell-based, luminescence, high throughput, counter-screen for LRH-1 inverse agonist project (AID 651614).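 Also: cells cotransfected with StAR promoter reporter and SF1 expression vector; 0% = vehicle on cells with receptor and 100% = vehicle on cells lacking receptor.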 Particulars: cell-based SF1 luciferase reporter, at 3.6 µM, stronger effect = higher value.
Turning to `CC1=CC2OC3CC4OC(=O)C=CC=CC(=O)OCCC(C)C(O)C(=O)OCC2(CC1)C4(C)C31CO1` (stereo not given), the inhibition (as a rule, the drop in the measured response relative to a control, in per cent) was 98.2% (active).
Under `Cn1cc(NC(=O)CCl)cn1` stands 61.2% (active); under `CCN1CCN(c2cc(N3CCCC3)c([N+](=O)[O-])cc2F)CC1`, 46.4% (active); under `O=Cc1cn(Cc2cccc([N+](=O)[O-])c2)c2ccccc12`, 80.3% (active).
As to `CC1CCN(C(=O)CCl)CC1`, the inhibition is 57% (active).
With `Cc1cc(OCC(=O)OC(C)C)c2c3c(c(=O)oc2c1)CCCC3` the figure was 54.9% (active); with `CCOC(=O)[C@]12Cc3cc(Cl)ccc3[C@H]1N(C1CCCCC1)C(=O)c1cc(OC)ccc12`, 93.1% (active); with `CCN(CC)C1=NC(=[N+](CC)CC)c2ccccc21`, 74.5% (active).
Under `CCOC(=O)[C@]12Cc3c(cc(OC)c(OC)c3OC)[C@H]1N(C1CCCCC1)C(=O)c1ccccc12` stands 46.2% (active); under `CCOC(=O)[C@]12Cc3ccc(C)cc3[C@H]1N(C1CCCCC1)C(=O)c1cc(OC)ccc12`, 75.1% (active).
Regarding `COc1cc2c(cc1OC)C1C(=O)c3ccc4c(c3OC1CO2)CC(C(C)C)O4` (stereo not given), the inhibition is 73.1% (active).
Regarding `CC12CCC(O)CC1CCC1C2CCC2(C)C(C3=CC(=O)OC3)C(O)CC12O` (stereo not given), the inhibition was 74.8% (active).
Under `N#Cc1ccc(Cn2cc(C=O)c3ccccc32)cc1` stands 42.4% (inactive); under `COc1cccc2c1C(=O)c1c(O)c3c(c(O)c1C2=O)CC(O)(C(C)=NO)CC3OC1CC(N)C(O)C(C)O1` (stereo not given), 62.3% (active); under `C=C1[C@@H](C)[C@H]2[C@H](Cc3ccccc3)NC(=O)[C@]23OC(=O)/C=C/[C@H](O)CCC[C@@H](C)C/C=C/[C@H]3[C@@H]1O`, 44.3% (active).
